Screen size: about 420,000 compounds; about 50,000 (12%) were called active. Where a call stands in place of a potency, no number is given. About 26% were inconclusive and are not listed. Calls follow the shape of the dose curve; as a rule, active = well fitted inhibition curve with a large enough effect; inconclusive = small, poorly fitted or top-dose-only effect; inactive = flat fitted curve, though single readings scatter. The full list was thinned out, with actives kept by preference.
Test: qHTS for Inhibitors of human tyrosyl-DNA phosphodiesterase 1 (TDP1): qHTS in cells in presence of CPT; also: nearly all actives have a fitted effect of over 55% in size
Conditions: chicken DT40 Tdp1-/-;hTDP1 cells + 20 nM CPT, ATP luminescence, 48 h; series mostly up to 46.2 µM
Procedure, shortened: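 Cell growth measured by CellTiter-Glo luminescence after a minimum 48 h, 37 C compound exposure with 20 nM CPT in Tdp1-knockout DT40 cells stably expressing hTDP1, seeded 400/well; qHTS titration format.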
Potency is read from the fitted curve at half-maximal effect.

**Q.** With `CCCCc1ccc(S(N)(=O)=O)cc1` as the molecule, how does the Potency read?
**A.** Its Potency is “inactive”.

**Q.** With `CCOc1ccc(CCNC(=O)Cn2nc(CC)n3c(cc4sc(CC)cc43)c2=O)cc1OCC` as the molecule, how does the Potency read?
**A.** The Potency was 16.4 µM (active).

**Q.** With `CN1CCN(c2ccc(S(=O)(=O)N3CCCCC3)cc2NC(=O)Cc2ccccc2F)CC1` as the molecule, how does the Potency read?
**A.** The Potency was “inactive”.

**Q.** Which Potency does the source give for `CC(C)c1ccc(NC(=O)c2ccc3c(O)c(S(=O)(=O)c4ccccc4)c(=O)[nH]c3c2)cc1` here?
**A.** The Potency was “inactive”.

**Q.** With `Cc1ccc2c(c1)N(CC(=O)N1CCC(O)CC1)C(=O)CO2` as the molecule, how does the Potency read?
**A.** Its Potency is “inactive”.

**Q.** Which Potency does the source give for `C=CCN1C(=NC(=O)COc2ccccc2)SC2CS(=O)(=O)CC21` (stereo not given) here?
**A.** The Potency was “inactive”.

**Q.** Which Potency does the source give for `CCCC(=O)N1CCC1(C)C(=O)NS(=O)(=O)c1ccc(Cl)cc1` (stereo not given) here?
**A.** The Potency was “inactive”.

**Q.** For `O=C(NC1CC(=O)N(c2ccc(Cl)cc2)C1)C1CCCC1` (stereo not given), which Potency is on record?
**A.** The Potency was “inactive”.

**Q.** Which Potency does the source give for `c1ccc2c(c1)CCc1snnc1-2` here?
**A.** Its Potency is “inactive”.

**Q.** With `Cc1ccc(CNC(=O)CCNS(=O)(=O)c2ccc3c(c2)oc(=O)n3C)cc1` as the molecule, how does the Potency read?
**A.** Its Potency is “inactive”.

**Q.** For `COc1ccc(CNc2nc3c(c(=O)[nH]c(=O)n3C)n2Cc2ccccc2)cc1`, which Potency is on record?
**A.** Its Potency is “inactive”.

**Q.** Which Potency does the source give for `Cc1onc(-c2ccccc2Cl)c1C(=O)OCc1nnc(-c2ccccc2)o1` here?
**A.** The Potency was 18.4 µM (active).

**Q.** For `CCCCc1cc(=O)oc2c(C)c(OCC(=O)N3CCC(C(N)=O)CC3)ccc12`, which Potency is on record?
**A.** The Potency was “inactive”.

**Q.** For `COc1ccc(N2CCN(C(=O)c3cn(C)c4ccc(S(=O)(=O)N5CCOCC5)cc4c3=O)CC2)cc1`, which Potency is on record?
**A.** The Potency was “inactive”.

**Q.** For `Cc1ccc(-n2ncc3c(=O)[nH]cnc32)c(C)c1`, which Potency is on record?
**A.** The Potency was “inactive”.

**Q.** With `CCCOc1cccc(C(=O)NCCCNC(=O)c2cccnc2)c1` as the molecule, how does the Potency read?
**A.** The Potency was “inactive”.

**Q.** For `CCOc1ccc(NC(=O)C/C(C)=N/NC(=O)Cc2cccs2)cc1`, which Potency is on record?
**A.** The Potency was “inactive”.

**Q.** For `O=C1NC(c2ccccc2)Oc2ccccc21` (stereo not given), which Potency is on record?
**A.** Its Potency is “inactive”.

**Q.** Which Potency does the source give for `CCc1cccc(CC)c1NC(=S)NCc1ccc2[nH]c(C)cc2c1` here?
**A.** Its Potency is 23.1 µM (active).

**Q.** For `CCOC(=O)c1nn(-c2ccccc2F)c2nc(Nc3ccccc3)cc(=O)n12`, which Potency is on record?
**A.** The Potency was “inactive”.

**Q.** With `O=C1c2ccccc2C(=O)C1C(=O)C1CC1` as the molecule, how does the Potency read?
**A.** Its Potency is “inactive”.

**Q.** With `Oc1ccc(N2CCN(C(=S)NCc3ccccc3)CC2)cc1` as the molecule, how does the Potency read?
**A.** Its Potency is 11.6 µM (active).

**Q.** Which Potency does the source give for `O=C1NC[C@H](CCCCN2C[C@H](Cc3ccc(O)cc3)N(CCc3ccccc3)C(=O)C2=O)N(CCc2ccccc2)C1=O` here?
**A.** The Potency was “inactive”.

**Q.** For `O=C(c1cc(-c2ccc(O)cc2)on1)N1CCCc2ccccc21`, which Potency is on record?
**A.** Its Potency is “inactive”.

**Q.** Which Potency does the source give for `Cc1ccc(-c2ccc(=O)n(CC(=O)NCCCN3CCCCC3)n2)cc1` here?
**A.** Its Potency is “inactive”.

**Q.** Which Potency does the source give for `Cc1cccc(N(C)C(=O)c2cc3c(=O)[nH]c4ccc(C)cc4c3s2)c1` here?
**A.** Its Potency is 2.06 µM (active).

**Q.** Which Potency does the source give for `COCCC(=O)N1CCC(Oc2ccc(C(=O)NCc3ccon3)cc2)CC1` here?
**A.** The Potency was “inactive”.

**Q.** With `COc1ccc(C(=O)CN2C(=O)NC3(CCc4ccccc43)C2=O)c(OC)c1` (stereo not given) as the molecule, how does the Potency read?
**A.** The Potency was “inactive”.

**Q.** With `Cc1cc(C)c(OCC(=O)N(Cc2cccs2)C2CCS(=O)(=O)C2)c(C)c1` (stereo not given) as the molecule, how does the Potency read?
**A.** Its Potency is “inactive”.

**Q.** For `Cn1c(N)c(C(=O)COC(=O)/C=C/c2cccc(C(F)(F)F)c2)c(=O)n(C)c1=O`, which Potency is on record?
**A.** The Potency was “inactive”.

**Q.** For `O=C(CN1C(=O)NC2(CCCCC2)C1=O)N1CCN(C(=O)c2cccs2)CC1`, which Potency is on record?
**A.** Its Potency is “inactive”.

**Q.** With `Cc1cnc(CN(C)C(=O)CC2C(=O)NCCN2Cc2cccc(F)c2F)[nH]1` (stereo not given) as the molecule, how does the Potency read?
**A.** Its Potency is “inactive”.

**Q.** With `O=C(NCc1ccc2c(c1)OCO2)c1ccc2c(c1)C(=O)N(CC1CCCO1)C2=O` (stereo not given) as the molecule, how does the Potency read?
**A.** Its Potency is “inactive”.

**Q.** With `Cn1cccc1/C=C1\SC(=O)N(CC(=O)Nc2ccc(F)cc2)C1=O` as the molecule, how does the Potency read?
**A.** Its Potency is “inactive”.

**Q.** With `CCCSc1nsc(N)n1` as the molecule, how does the Potency read?
**A.** The Potency was “inactive”.

**Q.** With `COc1ccc(C(=O)NCCc2ccc(S(N)(=O)=O)cc2)cc1OC` as the molecule, how does the Potency read?
**A.** The Potency was “inactive”.

**Q.** With `CCCc1[nH]nc2c1C(c1c(C)nn(-c3ccccc3)c1Cl)C(C#N)=C(N)O2` (stereo not given) as the molecule, how does the Potency read?
**A.** Its Potency is 11.2 µM (active).

**Q.** For `COc1ccc(C(=O)NCC[N+](C)(C)C)cc1`, which Potency is on record?
**A.** Its Potency is “inactive”.

**Q.** Which Potency does the source give for `COc1ccc(NC(=O)c2ccco2)cc1NC(=O)c1ccc(C#N)cc1F` here?
**A.** The Potency was “inactive”.

**Q.** For `CN(C(=O)CN1C(=O)/C(=C/c2ccc(Cl)cc2)SC1=S)C1CCS(=O)(=O)C1` (stereo not given), which Potency is on record?
**A.** Its Potency is 18.4 µM (active).

**Q.** With `CC(C)C[C@@H](CO)N1CCN(Cc2ccc(O)cc2)CCC1=O` as the molecule, how does the Potency read?
**A.** Its Potency is “inactive”.

**Q.** For `Cc1cccc(N(C)C(=O)CS(=O)(=O)c2cccc3nsnc23)c1`, which Potency is on record?
**A.** Its Potency is “inactive”.

**Q.** For `COc1ccc(-c2cc(C(F)(F)F)n3nc(C(=O)N4CCOCC4)c(Cl)c3n2)cc1`, which Potency is on record?
**A.** Its Potency is 16.4 µM (active).

**Q.** Which Potency does the source give for `CC1C(=O)N(Cc2ccccc2)c2ccccc2N1C(=O)c1ccccc1` (stereo not given) here?
**A.** The Potency was 23.1 µM (active).

**Q.** For `COC(=O)[C@H](C)NC(=O)Nc1ccc(OC(F)(F)F)cc1`, which Potency is on record?
**A.** The Potency was “inactive”.

**Q.** With `CC1(C)Cc2nc3sc4c(SCC(=O)NC(c5ccccc5)c5ccccc5)ncnc4c3cc2CO1` as the molecule, how does the Potency read?
**A.** Its Potency is 8.2 µM (active).

**Q.** With `Cc1ccc(N2CC(C(=O)Nc3cc(Cl)ccc3-n3cncn3)CC2=O)cc1` (stereo not given) as the molecule, how does the Potency read?
**A.** Its Potency is “inactive”.

**Q.** With `COc1ccccc1NC(=O)C(C)OC(=O)CC1CCCC1` (stereo not given) as the molecule, how does the Potency read?
**A.** Its Potency is “inactive”.

**Q.** With `COc1cc(NC(=O)c2ccccc2)c(OC)cc1NC(=O)Cc1ccccc1` as the molecule, how does the Potency read?
**A.** The Potency was “inactive”.

**Q.** For `COc1ccccc1C(=O)NC(=S)NC12CC3CC(CC(C3)C1)C2`, which Potency is on record?
**A.** Its Potency is “inactive”.

**Q.** For `CCc1ccc(N(C(=O)c2csnn2)C(C(=O)NC2CCCCC2)c2ccncc2)cc1` (stereo not given), which Potency is on record?
**A.** Its Potency is “inactive”.

**Q.** Which Potency does the source give for `O=C(Nc1ccc(Cl)cn1)c1ccccc1-c1ccccc1` here?
**A.** Its Potency is “inactive”.

**Q.** For `C#CCN(N(C)c1ncc(C(F)(F)F)cc1Cl)S(=O)(=O)c1ccc2ccccc2c1`, which Potency is on record?
**A.** The Potency was “inactive”.

**Q.** For `N#Cc1cccc(Nc2c3c(nc4ccccc24)CCCC3)c1`, which Potency is on record?
**A.** The Potency was 18.4 µM (active).

**Q.** For `COc1ccccc1NC(=O)/C=C/C(N)=O`, which Potency is on record?
**A.** The Potency was 2.06 µM (active).

**Q.** With `COc1cccc(C(=O)Nc2ccc3nc4n(c(=O)c3c2)CCCCC4)c1` as the molecule, how does the Potency read?
**A.** The Potency was 20.6 µM (active).

**Q.** For `Cc1cccc(NC(=O)C2CC(=O)OC23CCCC3)c1` (stereo not given), which Potency is on record?
**A.** Its Potency is “inactive”.

**Q.** Which Potency does the source give for `N[C@H]1CN(c2c(F)cc3c(=O)c(C(=O)O)cn(C4C[C@H]4F)c3c2Cl)CC12CC2` (stereo not given in full) here?
**A.** The Potency was “inactive”.

**Q.** Which Potency does the source give for `COCCNC(=O)C(c1ccc(O)cc1)N(C(=O)CCC(=O)Nc1nccs1)c1ccc(C)cc1` (stereo not given) here?
**A.** Its Potency is “inactive”.

**Q.** Which Potency does the source give for `COc1ccc(-c2nc(N)sc2C2(O)C(=O)Nc3c(Br)cc(F)cc32)cc1OC` (stereo not given) here?
**A.** Its Potency is “inactive”.

**Q.** Which Potency does the source give for `COc1cccc(C(=O)NC(=O)Nc2nc(C)cc(C(F)(F)F)n2)c1` here?
**A.** The Potency was “inactive”.

**Q.** Which Potency does the source give for `Cc1nn(-c2ccc(F)cc2)c(Cl)c1/C=C(/CCC(=O)O)c1nc2ccccc2s1` here?
**A.** Its Potency is “inactive”.

**Q.** For `COc1ccc(N2CCN(C(=O)c3c(C)oc4nc(C)nc(N5CCCC5)c34)CC2)cc1`, which Potency is on record?
**A.** Its Potency is “inactive”.

**Q.** With `COc1ccc(S(=O)(=O)N2CCCCC2)cc1Br` as the molecule, how does the Potency read?
**A.** The Potency was “inactive”.

**Q.** With `CCOc1ccc(C2c3[nH]c4ccccc4c3CCN2Cc2cn(CC)nc2C)cc1` (stereo not given) as the molecule, how does the Potency read?
**A.** The Potency was “inactive”.

— PubChem BioAssay AID686979 (National Center for Advancing Translational Sciences (NCATS), 2013)
